Compound activity: PubChem, The Scripps Research Institute Molecular Screening Center
Sampled rows, rich in hits. Any-hit rate of the full collection: about 3.4%.
MITF inh: MITF inhibitors, primary screen, biochemical, AlphaScreen, human. Microphthalmia-associated transcription factor (Homo sapiens), O75030. AlphaScreen MITF homodimerization, bead proximity signal. inhibition, % at 2.6 µM. 650,000 compounds, 0.91% hits; in the data active = inhibition above about 50%;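 note: 0% = vehicle wells with protein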
FBW7 activator: FBW7 E3 ligase activators, primary screen, biochemical, AlphaScreen, human; F-box/WD repeat-containing protein 7 (Homo sapiens), Q969H0; AlphaScreen FBW7–phospho-cyclin E peptide binding, activator screen; normalized activity (activation), % at 26.1 µM; 650,000 compounds, 0.13% hits; in the data active = normalized activity above about 1.9%;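 note: purified mutant Fbw7 with reduced substrate affinity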
TEAD-YAP inh: TEAD-YAP interaction inhibition, primary screen, TEAD-YAP interaction inhibitor project, luminescence, HEK-TIYL cells. TEAD-Gal4/YAP UAS-luciferase luminescence. inhibition, % at 9.12 µM. 640,000 compounds, 1.4% hits. AID 1259422, 2018; in the data active = inhibition above about 32%;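 note: 0% = median of test compound wells and 100% = reference inhibitor wells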
GPR151 ag: activators of human GPR151, primary screen, cell-based, PathHunter beta-arrestin, luminescence. PathHunter beta-arrestin GPR151 cells. AID 1508602, 2020. activation, % at 11.2 µM. 650,000 compounds, 1% hits. G-protein coupled receptor 151 (Homo sapiens), Q8TDV0; in the data active = activation above about 4.9%;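 note: 0% = median of compound wells and 100% = cells with positive control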
Target sequence (Q8TDV0 whole entry, looked up): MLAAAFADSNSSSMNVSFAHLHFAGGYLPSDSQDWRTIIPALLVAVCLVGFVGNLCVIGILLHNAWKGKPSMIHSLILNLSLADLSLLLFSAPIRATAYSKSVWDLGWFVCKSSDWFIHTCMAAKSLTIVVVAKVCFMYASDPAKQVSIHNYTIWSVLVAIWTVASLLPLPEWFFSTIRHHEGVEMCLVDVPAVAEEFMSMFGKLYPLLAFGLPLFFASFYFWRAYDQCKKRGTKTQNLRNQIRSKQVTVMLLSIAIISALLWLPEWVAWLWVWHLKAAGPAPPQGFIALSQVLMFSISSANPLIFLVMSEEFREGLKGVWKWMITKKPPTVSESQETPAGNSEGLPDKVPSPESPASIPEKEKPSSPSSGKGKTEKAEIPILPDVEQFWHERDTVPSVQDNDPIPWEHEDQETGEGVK
Active calls of the source: *; . = no result shown.

SMILES | MITF inh | FBW7 activator | TEAD-YAP inh | GPR151 ag
CN(C)c1ccc(C(O)Cc2nc3ccccc3n2C)cc1 (stereo not drawn) | -9 | 0 | 95* | -9
O=C(/C=C/c1cccs1)Nc1ccc(Cl)c2ncsc12 | -10 | 0 | 87* | 1
CCc1ccc2oc(-c3ccc(NC(=O)c4ccc5c(c4)OCCO5)cc3)nc2c1 | -3 | 1 | 39* | 0
CC(=O)Nc1ccc(Nc2nc(Nc3ccccn3)nc3c2ncn3-c2ccccc2)cc1 | -17 | 0 | 56* | 2
COC(=O)C1=CN(Cc2ccc(OC)cc2)C=C(C(=O)OC)C1c1ccc(OC)c(OCc2ccccc2)c1 | -3 | 0 | 50* | -1
FC(F)(F)c1cccc(CNc2nc(-c3cccs3)nc3c2ncn3C2CCCCC2)c1 | 23 | 0 | -4 | -1
O=c1c(=NNc2ccccc2Cl)c(=O)c2ccccc12 | -1 | 0 | 58* | 1
Cc1ccccc1Cn1cc(NC(=O)c2cc3ccccc3oc2=O)cn1 | 3 | 0 | -8 | -1
CC1=C(C(N)=O)C(c2ccccc2)n2nc(-c3ccccc3)nc2N1 (stereo not drawn) | 16 | 0 | 8 | 0
c1cn2cc(Cc3nnc4n3CCCCC4)nc2s1 | 5 | -1 | -2 | -1
CC1C(O)=C(c2nc3ccccc3[nH]2)c2nc(=O)c3ccccc3n21 (stereo not drawn) | 17 | -1 | 54* | -1
CC1=CSC2=NC(=O)/C(=C/c3cc(C)n(-c4ccccc4F)c3C)C(=N)N12 | 29 | 0 | 52* | 0
CC(=O)c1cccc(OCCCN2CCCCC2)c1 | 32 | 0 | 0 | 1
CC(C)(C)c1ccc(-c2nc3cc(NC(=O)c4ccc(-c5cccc([N+](=O)[O-])c5)o4)ccc3o2)cc1 | -13 | 0 | 34* | 1
O=S(=O)(c1cccc2cccnc12)N1CCC(c2nc(-c3cccnc3)no2)CC1 | 5 | 0 | 0 | -2
CC(=O)OC[C@H]1O[C@H](C/C=N/O[C@@H](C)c2cn([C@H](CO)Cc3ccccc3)nn2)C=C[C@@H]1OC(C)=O | 15 | 0 | . | 1
O=C(NNC(=O)c1ccco1)c1ccncc1 | 11 | 0 | 5 | 1
FC(F)(F)c1ccc(Cn2cnc3c(NC4CC4)nc(Nc4ccccc4)nc32)cc1 | 16 | 0 | 35* | -1
C=CCNS(=O)(=O)c1ccc(OCC)cc1 | 14 | 0 | 2 | 0
CC(=O)c1ccc(NC(=O)CN2CCCc3ccccc32)cc1 | -3 | 0 | 5 | 0
O=S(=O)(c1ccc(Cl)cc1)N1CCN(Cc2cccnc2)CC1 | 4 | 0 | -2 | -1
O=C(CN1CCN(Cc2ccccc2)CC1)Nc1ccccc1 | 1 | 1 | -5 | 3
Clc1ccccc1CN1CCN(c2ccccn2)CC1 | 47 | 0 | 1 | -1
O=C(Cc1ccccc1)n1nc(-c2cccnc2)nc1NCc1ccccc1 | 0 | 0 | -7 | -1
O=C(CSc1nnnn1C1CC2CCC1C2)Nc1ccnc2ccccc12 (stereo not drawn) | 16 | 0 | 61* | 0
SMILES | MITF inh | FBW7 activator | TEAD-YAP inh | GPR151 ag
Nc1oncc1-c1ccc(NC(=O)C2COc3ccc(F)cc3C2)cc1 (stereo not drawn) | 21 | 0 | 50* | -1
COc1cc(Nc2nc(Nc3ncccn3)nc3c2ncn3-c2ccsc2)cc(OC)c1OC | 3 | 0 | 10 | 2
CCN(CC)C(=O)Cn1cnc2sc(C(=O)Nc3nc4ccccc4s3)c(C)c2c1=O | -7 | 0 | 80* | 0
N#Cc1cc2c(nc1SC1CC(=O)N(c3ccccc3)C1=O)CCC2 (stereo not drawn) | -9 | 0 | 39* | 1
Cc1cc(OCCN2CCCCCC2)ccc1[N+](=O)[O-] | 20 | 0 | -4 | -1
CC(=O)Nc1ccc(Nc2nc(-c3ccc(C(N)=O)cc3)nc3c2ncn3-c2ccsc2)cc1 | -6 | 0 | 39* | -2
CN1/C(=C/C(=O)c2ccco2)C(C)(C)c2ccccc21 | 5 | 1 | 35* | 4
O=C(Nc1cccc2ncccc12)c1ccc(N2CCCCC2)c([N+](=O)[O-])c1 | -12 | 0 | 32* | 1
O=C(C1CCN(Cc2ccccc2O)CC1)N1CCCCC1 | 52* | 0 | 0 | -1
CC(C)Cc1ccc(C(C)C(=O)O)cc1 (stereo not drawn) | 2 | 0 | 10 | 0
